# S1P4 ag = human S1P4 receptor agonism; 0.35% of 220,000 active; AID 1509; O95977; S1P4-expressing cell line, agonist reporter assay; activation, % at 4.98 µM; in the data active means activation above about 11%;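 further: 0% = DMSO vehicle and 100% = reference agonist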
# Target sequence (O95977 whole entry, looked up): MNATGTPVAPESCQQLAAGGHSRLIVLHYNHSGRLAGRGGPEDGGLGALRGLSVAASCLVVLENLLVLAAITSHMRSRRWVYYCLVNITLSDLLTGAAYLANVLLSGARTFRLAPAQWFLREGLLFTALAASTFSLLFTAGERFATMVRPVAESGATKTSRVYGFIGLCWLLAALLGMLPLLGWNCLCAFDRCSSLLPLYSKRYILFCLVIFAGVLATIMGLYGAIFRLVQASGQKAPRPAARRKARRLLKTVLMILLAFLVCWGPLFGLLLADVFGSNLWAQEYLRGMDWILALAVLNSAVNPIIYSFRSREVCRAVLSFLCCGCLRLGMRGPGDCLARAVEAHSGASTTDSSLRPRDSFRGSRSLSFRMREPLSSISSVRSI
# CHOP inh = inhibitors of CHOP induction in ER stress response. CHO-K1 CHOP-promoter luciferase, tunicamycin-induced, 15-18 h. inhibition, % at 10 µM. 3.8% of 220,000 active. AID 2732;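 active means compounds that reduced the stress-induced luciferase reporter signal by more than about 70% of percent inhibition, limit read from the data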;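 further: 0% = tunicamycin plus vehicle and 100% = wells without tunicamycin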
# Hsp70 activator = Hsp70 transcriptional activation, primary screen; 0.04% of 200,000 active; activation, % at 10 µM; HeLa Hsp70 promoter luciferase reporter, luminescence; scaled: vehicle 0, proteasome-inhibitor control 100%;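 active means activation above the mean across all tested compounds plus 3 SD, cutoff set per campaign, cut at about 5.5% in these data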;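 further: 100% = MG132 at 30 µM as the positive control and 0% = DMSO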
# S1P4 antagonist = human S1P4 receptor antagonism; inhibition, % at 4.98 µM; S1P4-expressing cells, antagonist mode, reporter read-out; O95977; AID 1510; 0.26% of 220,000 active; in the data active means inhibition above about 29%;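 further: 0% = wells stimulated with agonist and 100% = vehicle wells without agonist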
# CHOP inh conf = confirmation of CHOP induction inhibitors | shares compounds with CHOP inh | CHO-CHOP promoter luciferase reporter, tunicamycin-induced, luminescence | inhibition, % at 10 µM | 45% of 2,100 active | AID 504437;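 active means mean of three repeat readings of reporter signal inhibition above a set limit, cut at about 70% in these data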;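 further: 0% = tunicamycin plus vehicle and 100% = wells lacking tunicamycin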
# Active calls of the source: *; . = no result shown. A selection: hits, their analogues and other compounds. The true share with any hit is near 4.2%.
SMILES,S1P4 ag,CHOP inh,Hsp70 activator,S1P4 antagonist,CHOP inh conf
COc1ccc(-c2nnc(SCc3ccccc3F)o2)cc1OC,0,51,0,-10,.
N#Cc1c(N)nc(SCC(=O)C23CC4CC(CC(C4)C2)C3)c(C#N)c1-c1ccc(Cl)cc1,-2,101*,0,-6,83*
Cc1ccccc1OCC(=O)NNC(=O)c1ccc(-c2ccccc2)cc1,-4,105*,0,-20,19
Nc1ccc2c(c1)C(=O)C(=O)c1ccccc1-2,5,.,0,-1,140*
O=C(N/N=C1\CCCc2ccccc21)c1ccccc1Cl,2,0,0,-4,.
O=C(C1=C(c2ccccc2)C(=O)c2ccccc2C1=O)c1ccccc1,1,104*,0,-38,112*
Cc1ccc2nc(Cl)c(/C=C/C(=O)c3ccco3)cc2c1,1,-37,.,3,.
N#CCCN(Cc1ccncc1)C(=S)NC1CC2C=CC1C2 (stereo unspecified),0,10,.,-12,.
CN1C(=O)/C(=C/c2cc(N=Nc3ccccc3)ccc2O)SC1=S,-1,104*,0,4,104*
O=C(CN1C(=O)/C(=C\c2cccc(F)c2)Oc2ccccc21)N1CCN(c2ccccn2)CC1,0,18,0,-16,.
CCc1cccc(C)c1NC(=O)CSc1nc(-c2ccccc2F)nc2nc[nH]c12,-1,108*,0,-23,56
Cc1ccc(O)c(NC(=O)c2noc3c2CCc2ccccc2-3)c1,-1,107*,0,8,-96
COC(=O)c1c(NC(=O)Nc2ccc(Cl)cc2)sc(C)c1C,1,100*,0,-1,99*
CN(Cc1cc(=O)n2ccsc2n1)c1ccccc1,2,-7,0,3,.
O=C(Nc1nnc(-c2ccccc2)s1)c1ccc(F)cc1,-2,103*,0,-4,36
O=C1c2ccccc2C(Nc2cccnc2)N1Cc1ccccc1Cl (stereo unspecified),-1,18,0,-8,.
COc1ccc(/C=N/N(Cc2ccccc2)c2ccccc2)cc1O,1,104*,0,-20,12
Clc1ccc(Cn2cc(/C=N/n3cnnc3)c3ccccc32)c(Cl)c1,1,108*,0,13,49
COc1ccc(/C=C2\SC(=S)N(CCCC(=O)Nc3ccccn3)C2=O)cc1OC,0,61,0,-3,.
O=C(COC(=O)c1n[nH]c(=O)c2ccccc12)c1ccc(Br)cc1,2,104*,0,-40,-70
CCCCC1=CC2=C(c3ccco3)C(=O)C(C)(OC(=O)c3ccc(OC)cc3)C(=O)C2=CN1Cc1ccccc1 (stereo unspecified),.,105*,.,.,73*
O=C(Nc1ccc(Cl)cc1)Nc1nnc(SCc2ccc(Cl)cc2)s1,1,9,0,-4,.
CCn1c(SCC(=O)NCc2ccccc2)nc2ccccc2c1=O,1,7,0,-1,.
O=C(NC1CCCC1)C(c1ccncc1)N(CCCN1CCOCC1)C(=O)c1ccc(-c2ccccc2)[nH]1 (stereo unspecified),3,-27,0,-16,.
COc1ccc(S(=O)(=O)Nc2cc(C(=O)NCCCOC(C)C)ccc2N2CCOCC2)cc1,1,7,0,-1,.
SMILES,S1P4 ag,CHOP inh,Hsp70 activator,S1P4 antagonist,CHOP inh conf
Cc1nc(Nc2ccc(F)cc2)[nH]c(=O)c1CCC(C)C,4,104*,0,-11,107*
Cc1cc2c3c(c1)C(C)(c1ccccc1)CC(C)(C)N3C(=O)C21C(C#N)=C(N)OC2=C1C(=O)CC(C)(C)C2 (stereo unspecified),-4,107*,-1,-31,97*
Cc1cccc(N2C(=O)CS/C2=N\NC(=O)c2ccc(Cl)cc2)c1C,1,17,0,3,.
COc1cc(C)ccc1S(=O)(=O)N1CCN(C23CC4CC(CC(C4)C2)C3)CC1,-3,105*,0,-4,12
Cc1cc(=O)c2ccccc2n1Cc1ccccc1,3,32,-1,-9,.
CCCCC(=O)/C=C/n1c(=S)oc2ccccc21,1,108*,0,-14,3
COc1ccc(/C=C2/C(=O)ON=C2c2ccccc2)cc1OC,-2,105*,0,-33,104*
COc1cc(C(C[N+](=O)[O-])c2c(-c3ccccc3)cc3ccccn23)cc(OC)c1OC (stereo unspecified),0,-37,0,-1,.
O=C(/C=C/c1ccc(Br)cc1)c1ccc(NC(=O)c2ccco2)cc1,2,6,0,-17,.
Cc1ccc(C(=O)ONc2ccc(N=O)cc2)cc1,-1,19,0,-7,.

# Screens: PubChem, several laboratories
